Unmarked numbers belong to inactive results.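 How the source made its calls: active means EC50 at most 10 µM with percent response changing by at least 30% across doses, from a valid fit; inactive means the rest.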

A short description of this assay: GST-GSH bead binding interference, SAR follow-up, counter-screen for Rab7 GTPase inhibitor project, biochemical, flow cytometry beads, round 1 (AID 602137). As to conditions: GST-GFP on GSH beads; series mostly up to 100 µM; percent response (bead binding): at the top concentration. Background: Counterscreens check selectivity or assay interference.
On to `CC1(C)Cc2c(sc(NC(=S)NC(=O)c3ccc(Br)cc3)c2C(=O)O)CO1`, for which the “percent response (bead binding)” value is 95.1%. Regarding `CC1(C)Cc2c(sc(NC(=S)Nc3ccccc3)c2C(=O)O)CO1`, the “percent response (bead binding)” value is 99.4%. Consider `CC1(C)CCc2sc(NC(=S)NC(=O)c3ccccc3)c(C(=O)O)c2C1`, for which the “percent response (bead binding)” value is 92%. Regarding `CCOC(=O)c1c(NC(=O)Nc2ccc(C)cc2)sc2c1CCN(C)C2`, the “percent response (bead binding)” value is 111%. For the compound `CCOC(=O)c1c(N)sc2ccccc12`, the “percent response (bead binding)” value is 85%.

With `COc1cccc(C(=O)NC(=S)Nc2sc3c(c2C(=O)O)CC(C)(C)OC3)c1`, the “percent response (bead binding)” value was 92.6%. Turning to `CC1(C)Cc2c(sc(NC(=S)NC(=O)c3cccc(Br)c3)c2C(=O)O)CO1`, the “percent response (bead binding)” value was 93.9%. For `CC1(C)Cc2c(sc(NC(=O)NC(=O)c3ccccc3)c2C(=O)O)CO1`, the “percent response (bead binding)” value was 104%.

For `CCOC(=O)c1c(NC(=O)NC(C)(C)C)sc2c1CCN(C)C2`, the “percent response (bead binding)” value was 109%. In the case of `NS(=O)(=O)c1ccc(N2N=C(c3ccccc3)CC2c2ccccc2)cc1` (stereo not given), the “percent response (bead binding)” value was 104%. As for `Cc1ccc(Nc2nc3sc4c(c3c(=O)o2)CCN(C)C4)cc1`, the “percent response (bead binding)” value was 98.2%.

Consider `CC1(C)Cc2c(sc(NC(=S)NC(=O)c3ccccc3)c2C(=O)O)CO1`, for which the “percent response (bead binding)” value is 102%. With `CC(C)(C)OC(=O)c1c(NC(=S)NC(=O)c2ccccc2)sc2c1CCOC2`, the “percent response (bead binding)” value was 101%. Take `COC(=O)c1c(N)sc2c1CC(C)(C)OC2`: the “percent response (bead binding)” value was 105%. The same measure for `CCOC(=O)c1c(NC(=O)Nc2ccc(F)cc2)sc2c1CCN(C)C2`: 105%; for `Cc1ccc(NC(=O)Nc2sc3c(c2C(=O)O)CCN(C)C3)cc1`: 105%. On to `O=C(C#Cc1ccccc1)c1cccc([N+](=O)[O-])c1`, for which the “percent response (bead binding)” value is 105%. For `COc1ccc(C2CC(c3ccccc3)=NN2c2ccc(S(N)(=O)=O)cc2)cc1` (stereo not given), the “percent response (bead binding)” value is 103%.

Consider `COC(=O)c1c(NC(=S)NC(=O)c2ccccc2)sc2c1CC(C)(C)OC2`, for which the “percent response (bead binding)” value is 100%.

As to `CC1Cc2c(sc(NC(=S)NC(=O)c3ccccc3)c2C(=O)O)CO1` (stereo not given), the “percent response (bead binding)” value was 98.8%.

With `CCOC(=O)c1c(NC(=S)Nc2ccccc2)sc2c1CC(C)(C)OC2`, the “percent response (bead binding)” value is 107%.

As to `CCOC(=O)c1c(NC(=S)NC(=O)c2ccccc2)sc2ccccc12`, the “percent response (bead binding)” value is 108%.

`CC1(C)Cc2c(sc(NC(=S)NC(=O)c3ccccc3F)c2C(=O)O)CO1`: the “percent response (bead binding)” value was 95.3%. On to `CN1CCc2c(sc3nc(Nc4ccc(F)cc4)oc(=O)c23)C1`, for which the “percent response (bead binding)” value is 104%.

With `COc1ccc(C(=O)NC(=S)Nc2sc3c(c2C(=O)O)CC(C)(C)OC3)cc1`, the “percent response (bead binding)” value is 93.3%. The same measure for `O=C(NC(=S)Nc1sc2c(c1C(=O)O)CCOC2)c1ccccc1`: 98.4%.

In the case of `CC1(C)Cc2c(sc(NC(=O)Cc3ccccc3)c2C(=O)O)CO1`, the “percent response (bead binding)” value is 104%. Take `CC1(C)Cc2c(sc(NC(=S)NC(=O)c3ccccc3Br)c2C(=O)O)CO1`: the “percent response (bead binding)” value is 99%. Regarding `CN1CCc2c(sc(NC(=O)Nc3ccc(F)cc3)c2C(=O)O)C1`, the “percent response (bead binding)” value is 91.8%. Take `CC1(C)Cc2c(sc(NC(=S)NC(=O)c3cccc(F)c3)c2C(=O)O)CO1`: the “percent response (bead binding)” value was 88%.

These data come from PubChem BioAssay AID602137 (NMMLSC, 2011).
